Screening results as filed in PubChem.
GIRK2 act – activators of NPY4-receptor-primed GIRK2 channels, summary, cell-based, HEK293, thallium flux | HEK293 GIRK2/NPY4 cells, thallium flux fluorescence | activation (% efficacy), % for hits at 37.5 µM | 34,000 tested, under 10 active;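 active means primary screen hit, no activity in plain HEK293 cells, and in GIRK2-only cells above 5% efficacy rising with concentration; inactive means the rest, including fluorescent compounds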;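 further: efficacy is normalized control-subtracted fluorescence 15 s after thallium addition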
AMPAR-TARP mod – modulators of GluA2-stargazin AMPA receptor complexes, primary screen, cell-based, membrane potential dye; AID 1259245, 2017; 3.5% of 40,000 active; calls only at 30 µM; HEK293 GluA2+stargazin, membrane potential dye (FDSS), glutamate EC50; hits were called plate by plate, in both directions; Voltage-dependent calcium channel gamma-2 subunit (Mus musculus) + Glutamate receptor 2 …;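 active means any of four per-well response measures lying three or more SD from its plate-wide compound average, in either direction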
Each line names hits and unclear results; the compound was inactive in the other large screens; ! = not active in a repeat. This excerpt belongs to a sample that is enriched for hits.

Cc1ccc(N2C(=O)CCS2(=O)=O)cc1S(=O)(=O)NCCc1c[nH]c2ccccc12	none
CSc1cccc(NC(=O)C(=O)NCC(c2cccc3ccccc23)N(C)C)c1 (configuration not stated)	none (no result: AMPAR-TARP mod)
COc1ccc(S(=O)(=O)CC(=O)Nc2ccccc2Oc2ccccc2)cc1	AMPAR-TARP mod active
Cc1ccc(NC(=O)C(=O)N2CCN(c3cccc(Cl)c3)CC2)c([N+](=O)[O-])c1	none (no result: GIRK2 act)
O=C(Cn1c(=O)n(C2CC2)c(=O)c2nscc21)NCc1ccccc1	none
Cc1nc2ccccc2n1CC1CCN(C(=O)NCc2ccc(F)cc2)CC1	none
COc1cc([N+](=O)[O-])cc2sc(NC(=O)c3ccno3)nc12	AMPAR-TARP mod active
O=C(CCn1cnc2c(cnn2-c2ccccc2)c1=O)NC(c1ccccc1)c1ccccc1	none (no result: AMPAR-TARP mod)
O=C(CN1CC(c2nc(-c3cccc(C(F)(F)F)c3)no2)C1)Nc1ccc2c(c1)OCO2	none (no result: AMPAR-TARP mod)
Cc1ccc(S(=O)(=O)NCC2(O)CCOCC2)cc1Cl	none (no result: AMPAR-TARP mod)
COCCN(CCOC)S(=O)(=O)CCNC(=O)c1ccccc1	none (no result: GIRK2 act)
CCOc1ccccc1NC(=O)Nc1ccc2c(c1)N(S(C)(=O)=O)CCC2	none (no result: AMPAR-TARP mod)
O=S(=O)(c1ccc(F)cc1)N1CCN(c2ccc3nnc(-c4ccco4)n3n2)CC1	AMPAR-TARP mod active
CCOC(=O)C(CC)Sc1ccc(NC(=O)c2ccccc2)nn1 (configuration not stated)	none
O=C(Nc1ccc2c(c1)CN(C(=O)c1ccco1)CC2)c1cnccn1	AMPAR-TARP mod active
CCOc1ccc2ccccc2c1C(=O)NCC(C)(O)c1ccccc1 (configuration not stated)	none (no result: AMPAR-TARP mod)
COC(=O)c1ccc(NC(=O)c2nnn(-c3ccccc3)c2C)cc1	none
O=C(NCCc1c[nH]c2ccccc12)c1cc2n(n1)C(C(F)(F)F)CC(c1ccco1)N2 (configuration not stated)	AMPAR-TARP mod active (no result: GIRK2 act)
COc1ccccc1-c1nc(Cn2nnc(C(=O)Nc3c(C)cccc3C)c2C)c(C)o1	none
COC(=O)C(C)n1c(C)c(C)n2c3c(=O)n(C)c(=O)n(C)c3nc12 (configuration not stated)	AMPAR-TARP mod active
CSc1ccccc1NC(=O)c1cc2n(n1)C(C(F)(F)F)CC(c1ccco1)N2 (configuration not stated)	none (no result: GIRK2 act)
CCCNC(=O)CCCCn1c(=O)c2ccccc2n(CC(=O)Nc2ccc(OC)c(OC)c2)c1=O	none (no result: GIRK2 act)
Cc1sc(NC(=O)c2ccc(SC(C)C)cc2)c(C#N)c1C	none
COc1ccc(S(=O)(=O)CCCC(=O)Nc2nc(-c3cccc([N+](=O)[O-])c3)cs2)cc1	none
O=C(Cc1ccc(F)cc1)NNC(=O)c1cccn(Cc2ccc(Cl)c(Cl)c2)c1=O	none
COc1ccc(CNC(=O)c2sccc2S(=O)(=O)N2CCN(c3ccccc3F)CC2)cc1	none (no result: AMPAR-TARP mod)
COc1ccccc1CNC(=O)Cn1c(C)cc(C)c(-c2nc(-c3ccc(C)cc3)no2)c1=O	none (no result: GIRK2 act)
O=C(Nc1nc(-c2ccncc2)cs1)C1CCN(S(=O)(=O)c2cccs2)CC1	AMPAR-TARP mod active (no result: GIRK2 act)
COc1ccc(NS(=O)(=O)c2cc(C)ccc2OC)cc1N1CCCCC1=O	none
COc1ccc(S(=O)(=O)CC(=O)Nc2cccc(Br)c2)cc1	AMPAR-TARP mod active
O=C(CSc1nc2ccc(N3CCOCC3)cc2c(=O)n1Cc1ccccc1)c1ccc(F)cc1	none
CCOc1ccc2ccccc2c1C(=O)NCC1CCN(C(C)C)CC1	none (no result: AMPAR-TARP mod)
O=C(Nc1ccc(-c2ccc(N3CCOCC3)nn2)cc1)Nc1ccccc1F	none
Cc1cccc(-c2nc3c(c(SCC(=O)N(C)C)n2)CCCC3)c1	none
CCOc1ccccc1NC(=O)CSc1nnnn1-c1cccc(C)c1	AMPAR-TARP mod active!
COc1cc(/C=C/C(=O)NCCc2ccsc2)cc(OC)c1OC	none
Cc1ccc(CNC(=O)CSc2nnc(-c3ccncc3)o2)cc1	none
COc1ccc(-n2nnc3c(N4CCN(C(=O)c5ccccc5Cl)CC4)ncnc32)cc1	none (no result: GIRK2 act)
COc1ccc2nc(N(CCN3CCOCC3)C(=O)c3ccc(Cl)s3)sc2c1	AMPAR-TARP mod active (no result: GIRK2 act)
CN(C)C(=O)CSc1ncnc2sc(-c3ccccc3)cc12	AMPAR-TARP mod active
Cc1ccc(S(=O)(=O)N(C)c2c(C)ccc(S(=O)(=O)NCCC(=O)O)c2C)cc1	none (no result: GIRK2 act)
O=S(=O)(NCC1(O)CCOc2ccccc21)c1ccc(Cl)s1 (configuration not stated)	none (no result: AMPAR-TARP mod)
Nc1c(C(=O)N2CCCC2)sc2nc(-c3ccco3)c3c(c12)CCCC3	AMPAR-TARP mod active (no result: GIRK2 act)
Cc1nc2c(ccc3nc(NC(=O)CCCS(=O)(=O)c4ccccc4)sc32)s1	AMPAR-TARP mod active
COc1ccc(Cl)cc1S(=O)(=O)Nc1ccc2c(c1)N(C(=O)C(C)(C)C)CC2	AMPAR-TARP mod active
CC(C)Sc1cccc(C(=O)Nc2sccc2C#N)c1	AMPAR-TARP mod active (no result: GIRK2 act)
COCCN1CCC(CNC(=O)C(=O)NCc2cccs2)CC1	AMPAR-TARP mod active
COc1cc(Cl)c(C)cc1NC(=O)CCc1ccccc1	none
O=C1CCS(=O)(=O)N1c1ccc(S(=O)(=O)NCCc2cccs2)cc1	AMPAR-TARP mod active
Cc1ccc(OCC(O)Cn2c(N3CCC(C)CC3)nc3c2c(=O)n(C)c(=O)n3C)cc1C (configuration not stated)	none (no result: GIRK2 act)
Cc1cc(C)cc(C(=O)NCCS(=O)(=O)N2CCN(c3ncccn3)CC2)c1	none
COc1ccc(N(C)S(=O)(=O)c2ccsc2-c2nc(-c3ccc(SC)cc3)no2)cc1	AMPAR-TARP mod active
Cc1c(O)ccc2cc(S(=O)(=O)c3ccc(F)cc3)c(=O)oc12	AMPAR-TARP mod active (no result: GIRK2 act)
CC(C)(C)NC(=O)C(=O)NCC1(c2cccs2)CCOCC1	none (no result: GIRK2 act)
CCCCN(C)C(=O)Cn1c(C2CC(=O)N(Cc3ccc(F)cc3)C2)nc2ccccc21 (configuration not stated)	AMPAR-TARP mod active
COc1ccc(-c2ccc(C)c(NC(=O)c3ccccc3OC)c2)nn1	AMPAR-TARP mod active
COC(=O)c1cccc(NC(=O)c2nnn(-c3ccccc3F)c2C)c1	AMPAR-TARP mod active
COc1ccc(-n2ccnc(SCC(=O)Nc3ccc(C(C)C)cc3)c2=O)cc1	none (no result: GIRK2 act)
O=C(NCCc1cn2c(n1)SCC2)C(=O)Nc1ccc2c(c1)OCCO2	none
O=C(Nc1cccc([N+](=O)[O-])c1)c1ccc(=O)n(Cc2cccc([N+](=O)[O-])c2)c1	none
CN1C(=O)C2C(c3ccc([N+](=O)[O-])cc3)NN(C)C2C1=O (configuration not stated)	AMPAR-TARP mod active (no result: GIRK2 act)
O=C(Nc1cccnc1)C1CCN(c2ccc(-c3ccc(Cl)cc3)nn2)CC1	AMPAR-TARP mod active
COc1cc(/C=C/C(=O)NCCCn2cccc2)cc(OC)c1OC	AMPAR-TARP mod active
CCc1nc2ccccc2n1CCOc1ccccc1	none (no result: GIRK2 act)
CCc1cc(CC)n(-c2nc3c(c(=O)n(Cc4ccccc4)c(=O)n3C)n2CCOC)n1	AMPAR-TARP mod active (no result: GIRK2 act)
CCCNC(=O)CCCCn1c(=O)c2ccccc2n(CC(=O)NCc2ccc(F)cc2)c1=O	AMPAR-TARP mod active
NC(=O)CSc1nc(-c2ccccc2)c(NC(=O)c2cccc(Cl)c2)s1	AMPAR-TARP mod active
CCC1=C(C(=O)OC)C(c2ccc(OC)cc2OC)n2ncnc2N1 (configuration not stated)	none
COc1ccc(NC(=O)Cn2c(=O)n(C(C)C)c(=O)c3nscc32)cc1OC	none
COc1cc(/C=C/C(=O)c2ccc(O)cc2)cc(OC)c1OC	none (no result: GIRK2 act)
COc1ccccc1CNC(=O)c1n[nH]nc1Nc1ccccc1	none
C#CCn1c(C2CC(=O)N(C(C)(C)C)C2)nc2ccccc21 (configuration not stated)	none (no result: GIRK2 act)
O=C(NCc1cccnc1)C1CCN(c2ccc(-c3ccc(Cl)cc3)nn2)CC1	none
CSc1cccc2sc(NC(=O)C3CCCCC3)nc12	none
